These results are taken from PubChem BioAssay (NCATS).

Results filed as inconclusive are left out. A call without a number means that no potency is given here. The source made the active and inactive calls. The call rests on the fitted dose curve; in most records, active means well fitted inhibition curve with a large enough effect; inconclusive means small, poorly fitted or top-dose-only effect; inactive means no such curve, though single readings can be large or run the other way.
Potency means the concentration at half of the fitted maximal effect.

This assay concerns Zika virus NS2B-NS3 protease (unlinked complex). The experiment in a line: Primary screen GU Rhodamine qHTS for Zika virus inhibitors: Unlinked NS2B-NS3 protease assay (AID 1347159). Further: nearly all actives have a fitted effect of over 60% in size. Particulars: Recombinant ZIKV NS2B-NS3 protease, Rhodamine110 substrate fluorescence; series mostly up to 107 µM. A digest of the protocol:
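Noncovalent NS2B hydrophilic domain–NS3 protease domain complex (25 nM) preincubated 15 min at room temperature with compounds (up to 114 microM) in 10 mM Tris-HCl pH 8.0, 0.01% Tween 20; 1.5 microM Rhodamine110 substrate added, fluorescence change over 15 min fitted to Hill equation.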
For orientation: In qHTS, concentration-response curves come from the screen itself.
As for `CC(C)=CCC/C(C)=C/CO[C@@H]1O[C@H](CO)[C@@H](O)[C@H](O)[C@H]1O`, the Potency result is “inactive”.
For the molecule `COc1ccc(/C=C\C(=O)O)c(O[C@@H]2O[C@H](CO)[C@@H](O)[C@H](O)[C@H]2O)c1`, the Potency entry was “inactive”.
Under `CC1(C)C2CC(OC3OC(COC4OCC(O)(CO)C4O)C(O)C(O)C3O)C1(C)CC2O` (stereo not drawn) stands “inactive”; under `CCC(C)/C=C(C)/C=C/c1cc2c(cn1)C(=O)C(C)(OC(C)=O)C(O)=C2Cl` (stereo not drawn), 10 µM (active); under `CO[C@@H](C)Cn1c(=O)n(C)c2cnc3ccc(-c4cncc(C(C)(C)O)c4)cc3c21`, “inactive”.
In the case of `COc1cc2ncnc(Nc3cccc(O)c3)c2cc1OC`, the Potency result is “inactive”.
Regarding `COc1cc(Br)c(S(=O)(=O)Nc2ccc(C(F)(F)F)c(O[C@@H]3CCN(C)C3)c2)cc1OC`, the Potency result is “inactive”.
In the case of `CC1=C(/C=C/C(C)=C\C=C\C(C)=C/C(=O)O)C(C)(C)CCC1`, the Potency is 20 µM (active).
Under `CC(C)(C)CCN1C[C@@H]2C(CNC(=O)c3cc(Cl)cc(Cl)c3)[C@@H]2C1` (stereo partly drawn) stands “inactive”.
The entry for `CC(=O)OC[C@@]12C(=O)C[C@@H](C)[C@]3(C[C@@H](c4ccoc4)O[C@H]3OC(C)=O)[C@H]1CCC[C@]21CO1` is “inactive”; for `CC(C)(C)c1cc(Br)cc([C@H](CC(=O)O)NC(=O)CNC(=O)c2cc(O)cc(NC3=NCC(O)CN3)c2)c1` (stereo partly drawn) it is “inactive”; for `Cc1ccc(Cc2c(C)nc3nc(SCC(=O)NCCN4CCNCC4)nn3c2C)cc1` it is “inactive”.
As for `CN[C@@H]1[C@H](O[C@H]2[C@H](O[C@@H]3[C@@H](O)[C@H](O)[C@@H](N=C(N)N)[C@H](O)[C@H]3N=C(N)N)O[C@@H](C)[C@]2(O)C=O)O[C@@H](CO)[C@H](O)[C@H]1O`, the Potency result was “inactive”.
